From PubChem
The list is not random: actives were taken first. Their share in the collection is about 12%.
USP8 block: inhibitors of human USP8 deubiquitinase; P40818; purified USP8, Ub-rhodamine cleavage fluorescence, 30 min; 47,000 tested, 4.2% active; inhibition, % at 20 µM
Target sequence (P40818 whole entry, looked up): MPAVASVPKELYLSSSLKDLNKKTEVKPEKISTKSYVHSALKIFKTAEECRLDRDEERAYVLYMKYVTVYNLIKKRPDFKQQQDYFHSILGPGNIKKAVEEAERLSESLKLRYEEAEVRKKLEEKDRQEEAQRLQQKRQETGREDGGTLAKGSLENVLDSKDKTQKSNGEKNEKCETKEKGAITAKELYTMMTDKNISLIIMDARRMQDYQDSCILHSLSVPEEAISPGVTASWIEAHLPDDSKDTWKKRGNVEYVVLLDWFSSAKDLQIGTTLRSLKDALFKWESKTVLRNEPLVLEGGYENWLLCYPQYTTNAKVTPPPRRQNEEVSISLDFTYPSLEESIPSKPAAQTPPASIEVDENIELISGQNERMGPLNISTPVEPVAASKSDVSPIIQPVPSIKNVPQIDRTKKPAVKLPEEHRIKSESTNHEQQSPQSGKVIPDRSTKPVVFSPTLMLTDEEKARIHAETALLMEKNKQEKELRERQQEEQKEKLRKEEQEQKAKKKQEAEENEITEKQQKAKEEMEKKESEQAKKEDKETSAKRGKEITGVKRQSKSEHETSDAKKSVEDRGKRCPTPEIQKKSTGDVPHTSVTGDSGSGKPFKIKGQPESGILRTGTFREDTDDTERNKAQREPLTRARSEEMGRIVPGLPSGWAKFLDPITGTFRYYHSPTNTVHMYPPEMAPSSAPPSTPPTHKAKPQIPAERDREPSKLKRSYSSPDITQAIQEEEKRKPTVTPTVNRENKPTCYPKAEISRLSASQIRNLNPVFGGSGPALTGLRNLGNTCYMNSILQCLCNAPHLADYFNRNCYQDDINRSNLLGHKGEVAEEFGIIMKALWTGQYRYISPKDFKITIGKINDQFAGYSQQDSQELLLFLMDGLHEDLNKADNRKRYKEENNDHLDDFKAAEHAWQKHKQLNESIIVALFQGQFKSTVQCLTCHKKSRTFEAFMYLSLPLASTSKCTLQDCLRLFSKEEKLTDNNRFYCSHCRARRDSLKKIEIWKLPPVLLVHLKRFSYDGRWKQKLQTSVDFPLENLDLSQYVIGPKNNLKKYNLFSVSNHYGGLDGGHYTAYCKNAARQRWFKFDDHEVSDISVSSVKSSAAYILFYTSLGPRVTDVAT
USP30 inh: inhibitors of human USP30 deubiquitinase; purified USP30, Ub-rhodamine cleavage fluorescence; 47,000 tested, 5.3% active; AID 1645860; inhibition, % at 25 µM; Q70CQ3
USP17 block: inhibitors of human USP17 deubiquitinase; A8MUK1; purified USP17, Ub-rhodamine cleavage fluorescence, 3 h; inhibition, % at 50 µM; 47,000 tested, 6.5% active; AID 1645855
Of the large screens only hits and unclear results are named; the others gave an inactive call. No stated cut-off is given here; in the data, active means inhibition above about 30%; inactive means the rest.

COCCn1cnc(-c2nc(C(=O)NCCc3ccccn3)c3ccccn23)c1	none
COc1cc(CC(NC(C)=O)C(=O)NC2CCN(C(=O)c3cnccn3)CC2)cc(OC)c1 (configuration not stated)	none
CCn1cc(S(=O)(=O)Nc2cnn(Cc3ccccc3C)c2)cn1	none
COc1ccc(C(=O)N2CC[C@@H]3CN(CC(C)C)S(=O)(=O)[C@@H]3CC2)cc1	none
COC(=O)c1ccc(Nc2c(C#N)cnc3ccc(Cl)cc23)cc1	USP30 inh 33.1
CCCC(=O)NCc1nnc2c(C(F)(F)F)cc(Cl)cn12	none
Cc1nc(-c2cccnc2)nc2c1CC(=O)N2C1CCCC1	USP8 block 37.3
O[C@H]1[C@H](NCc2cccc(C(F)(F)F)c2)[C@@H](c2cncnc2)C[C@H]1O	USP8 block 61
COc1ccc(-c2nn(-c3ccccc3)c3[nH]c(=O)c(CNCc4cccs4)cc23)cc1	USP8 block 82.4
Cc1ncccc1Oc1nccnc1C1CCCN(CC(N)=O)C1 (configuration not stated)	none
CCCC(=O)Nc1nc2ccc(CCC(=O)Nc3cccc(OC)c3)cc2s1	none
Cc1cc(C)cc(NC(=O)c2c(C)oc3nc[nH]c(=O)c23)c1	USP17 block 33
COc1ccc(NC(=O)Cn2cnc(NC(=O)c3ccccc3)n2)cc1	USP17 block 46
Cc1cc(C)cc(NC(=O)Cn2cc(C(=O)N3CCCC3)c(=O)c3ccc(C)nc32)c1	none
CCCn1nc(-c2ccccc2)c2nc3ccccc3nc21	none
O=C(Nc1ccccc1C(=O)O)c1ccc(CSCc2ccccc2)cc1	USP17 block 39
Cc1ccc(CN2C(=O)C(CC(=O)Nc3ccccc3Cl)n3c2nc2ccccc23)cc1 (configuration not stated)	none
COc1ccccc1CNC(=O)c1c(O)c2cnn(-c3cccc(C)c3)c2[nH]c1=O	USP8 block 81.6, USP17 block 39.1
COc1ccc(NC(=O)c2ccc3c(c2)C2C4CCC(C4)C2C(c2ccccc2)N3)cc1 (configuration not stated)	USP30 inh 39
COC(=O)c1cc2c(ccn2C)n1Cc1ccc(F)cc1	USP8 block 52.0
Cc1cccc(COC(=O)C2CCN(C3=NS(=O)(=O)c4ccccc43)CC2)c1	none
COc1cccc(-c2cc(C(F)(F)F)c3c(-c4ccccc4)nn(-c4ccccc4)c3n2)c1	none
O=C(COC(=O)c1oc2ccccc2c1COc1ccccc1)c1ccc2c(c1)OCCO2	none
Cc1ccc(C)c(C(=O)CSc2nnc(C)n2Cc2ccccc2)c1	none
COc1ccc(-n2c(C)cc(CNS(=O)(=O)c3ccc(NC(C)=O)cc3)c2C)cc1	none
CNS(=O)(=O)c1cc(C(=O)NCc2ccccc2)ccc1Cl	none
O=C(NC(Cc1ccccc1)c1nc2ccccc2[nH]1)c1cc(=O)[nH]c2ccccc12 (configuration not stated)	USP30 inh 56.2, USP17 block 60.9
COc1ccc(S(=O)(=O)N2CC(=O)Nc3ccccc32)cc1	none
O=C1CC(C(=O)Nc2ccccc2Cl)n2nc(-c3ccccc3)cc2N1 (configuration not stated)	USP8 block 30.8, USP17 block 71.7
O=C(Nc1ccc2c(c1)OCO2)C1CCN(Cc2nc3ccccc3s2)CC1	none
CC1(C)Cc2c(sc3nc(SCC(=O)Nc4ccccc4)nc(N)c23)CO1	none
O=C(Nc1ccccc1)c1ccc2c(c1)S(=O)(=O)Nc1ncnn1-2	none
CC(=O)Nc1cc2nc3ccccc3oc-2cc1=O	none
CCc1ccccc1NC(=O)CC1C(=O)N(CC2CCCO2)c2nc3ccccc3n21 (configuration not stated)	none
CC(=O)c1cccc(NC(=O)c2sc(-c3ccccc3)nc2C)c1	none
CC(OC(=O)c1ccc2c(c1)OCO2)C(=O)Nc1ccccc1-c1ccccc1 (configuration not stated)	none
O=C(O)CC(NC(=O)CSc1ccccc1)c1ccc(Cl)cc1 (configuration not stated)	none
COc1ccccc1N(Cc1nc2nc(C)cc(C)n2n1)C(=O)c1ccco1	none
COc1cc2[nH]c3c(N4CCC(C(N)=O)(N5CCCCC5)CC4)ncnc3c2cc1OC	USP30 inh 30
COc1ccc(CNC(=O)CCc2ccc3nc(NC(=O)C(C)C)sc3c2)cc1	USP30 inh 33
O=C(NCc1ccc2c(c1)OCO2)c1c(O)c2cccnc2n(-c2ccccc2)c1=O	USP8 block 81
COc1cc(C(=O)NC(Cc2ccccc2)c2nc3ccccc3[nH]2)cc(OC)c1OC (configuration not stated)	USP30 inh 66.4
O=C(c1nc(-c2ccc(N3CCCCCC3)cc2)no1)N1CCOCC1	none
N#Cc1c(N)nc2c(c1N)C(c1ccccc1)CO2 (configuration not stated)	USP30 inh 58, USP17 block 44
Cc1ccc(C)c(NC(=O)CCc2cccc3[nH]ccc23)c1	none
CN(C)c1ccc(C2CC(=O)c3ccccc3N2)cc1 (configuration not stated)	none
COc1ccc(C(=O)c2oc3ccccc3c2NC(=O)COc2ccccc2F)cc1	none
CC(=O)c1ccc(NC(=O)COc2coc(CN3CCc4ccccc4C3)cc2=O)cc1	USP17 block 46
O=c1c2ccccc2c(-c2nc(-c3cccnc3)no2)cn1-c1cccc(F)c1	none
Cc1ccc(OCC(=O)Nc2ccc3c(c2)CCC(=O)N3Cc2ccccc2)cc1	none
Cc1cccc(NC(=O)c2cnc(N3CCCC3)nc2C)c1	none
COc1ccc(Br)cc1CNC(=O)C1CCCN(c2nnc(N3CCCC3=O)s2)C1 (configuration not stated)	USP17 block 40
CC(=O)N1CCO[C@@H]2CCN(c3ncc(F)cn3)CC[C@H]21	none
Cc1cccc(NC(=O)N2CCC3(CC2)N=C(c2ccccc2)C(=O)N3)c1	none
C[C@@H]1OC(=O)/C=C/[C@@H](O)[C@H](C)OC(=O)C[C@H](C)OC(=O)/C=C/[C@H]1O	none
C/C=C\C1=CC(=O)[C@]23C[C@H]2[C@]2(C)CO[C@@]1(O)[C@@]3(O)O2	USP17 block 52.4
Cc1ccc(CNC(=O)Cn2c(=O)cc(-c3nc(C)no3)c3ccccc32)cc1	USP17 block 42
O=C(Nc1cccn(Cc2c(Cl)cccc2Cl)c1=O)c1ccccc1[N+](=O)[O-]	USP30 inh 46
COc1cc(NC(=O)c2ccc3nc(-c4ccccc4)cn3c2)cc(OC)c1	none
COc1ccccc1-c1nc(-c2nnn(-c3ccc(C)cc3)c2C)no1	none
O=C(Nc1ccc(CN2CCOCC2)cc1)c1cc2cc(Br)ccc2o1	none
O=S(=O)(C1CC1)N1CCO[C@H]2C(Cn3cccn3)CC[C@@H]21 (some centres not stated)	none
O=S(=O)(c1ccc2c(c1)CCC2)N1CCN(c2nnnn2-c2ccccc2)CC1	none
CCc1cnc(N2C[C@H]3C[C@H](C(=O)NCC(C)C)[C@@H](C2)O3)nc1	none
O=C(CC(NCc1ccco1)C(=O)O)Nc1cccc(Cl)c1Cl (configuration not stated)	USP30 inh 32
Clc1cccc(-n2cc(-c3noc(-c4cccnc4)n3)nn2)c1	none
Cc1ccc(CNC(=O)[C@H](C)NC(=O)N2CCn3c2nc2ccccc23)cc1	USP30 inh 80, USP17 block 65
COc1cc(C2CCN(C(=O)c3cccc4ccccc34)CC2)on1	none
CCCN1C(C)=NS(=O)(=O)c2cc(C(=O)Nc3cc(C)cc(C)c3)ccc21	none
CCOC(=O)c1ccc(N(C(=O)Cn2nnc3ccccc32)C(C(=O)NC(C)(C)C)c2cc(OC)c(OC)c(OC)c2)cc1 (configuration not stated)	USP17 block 30.1
